# Assay results from the supplement of paper PMC13380429.
# Tested on: Vero E6 infected with SARS-CoV-2
# Experiment: SARS-CoV-2 infection rate relative to infected DMSO; higher = more infection, active = 60 or less
# Settings: 24 h
row,SMILES,SARS-CoV-2 infection rate
1,Cn1cc(C[C@@H](N)C(=O)O)c2ccccc21 [indoximod] (10 µM),110% (inactive)
2,C[C@H](N)Cn1ccc2cc(F)c(Cl)cc21 (10 µM),90.5% (inactive)
3,Nc1cc(C(F)(F)F)c(-c2nc(N3CCOCC3)nc(N3CCOCC3)n2)cn1 (10 µM),114% (inactive)
4,O=C(Nc1c[nH]nc1-c1nc2ccc(CN3CCOCC3)cc2[nH]1)NC1CC1 (0.833333 µM),118% (inactive)
5,FC(F)(F)c1ccc(CNc2ccc(Cc3c[nH]c4ncc(Cl)cc34)cn2)cn1 [pexidartinib] (10 µM),77.5% (inactive)
6,C[C@@H]1NC(=O)[C@@H]2CCCN2C(=O)[C@H](CC(N)=O)NC(=O)[C@@H]2CSSC[C@H](N)C(=O)N[C@H]3CSSC[C@H](NC1=O)C(=O)N[C@@H]([C@@H](C)O)C(=O)NCC(=O)N[C@H](C(=O)N[C@@H](Cc1ccc(O)cc1)C(=O)O)CSSC[C@H](NC(=O)[C@H](Cc1ccc(O)cc1)NC(=O)[C@H](CCC(=O)O)NC3=O)C(=O)N2 [linaclotide] (10 µM),106% (inactive)
7,COC(=O)Nc1nc2cc(SC(C)C)ccc2[nH]1 [methiazole] (0.833333 µM),120% (inactive)
8,CN(NC(=O)CC(=O)NN(C)C(=S)c1ccccc1)C(=S)c1ccccc1 [elesclomol] (10 µM),19.5% (active)
9,O=C(NCC(=O)N1CC[C@H](N[C@H]2CC[C@@](O)(c3ccc(-c4ncccn4)cn3)CC2)C1)c1cccc(C(F)(F)F)c1 (10 µM),106% (inactive)
10,CC(C)(O)c1ccn2c(-c3ccc(F)c(-c4ccc(F)cc4C#N)c3)cnc2c1F (10 µM),108% (inactive)
11,COc1cc2ncnc(Nc3ccc(Cl)cc3F)c2cc1OC (10 µM),117% (inactive)
12,NS(=O)(=O)c1cc2c(cc1Cl)NC(C1CC3C=CC1C3)NS2(=O)=O (stereo not drawn) [cyclothiazide] (10 µM),106% (inactive)
13,O=C(CC1NCCCC1O)Cn1cnc2cc(Br)c(Cl)cc2c1=O (stereo not drawn) [halofuginone] (0.833333 µM),99.5% (inactive)
14,CN1CCN(c2ccc(/C=C(\C#N)c3ccccc3Br)cc2)CC1 (10 µM),116% (inactive)
15,Cc1ccccc1/N=N/c1ccc(/N=N/c2c(O)ccc3ccccc23)c(C)c1 [sudan-IV] (10 µM),92% (inactive)
16,O=C(Nc1ccc(-c2ccnc(Nc3ccc(N4CCOCC4)cc3)n2)cc1)C1CCCN1 (stereo not drawn) (10 µM),73.5% (inactive)
17,CNC[C@H](O)c1cccc(O)c1 [phenylephrine] (10 µM),110% (inactive)
18,COc1cc(NC(C)CCCN)c2ncccc2c1 (stereo not drawn) [primaquine] (10 µM),76.5% (inactive)
19,Oc1ccc2ccccc2c1 [beta-naphthol] (10 µM),111% (inactive)
20,CCn1cc(C(=O)O)c(=O)c2cc(F)c(N3CCNCC3)nc21 [enoxacin] (10 µM),105% (inactive)
21,CC1(C)S[C@@H]2[C@H](NC(=O)Cc3ccccc3)C(=O)N2[C@H]1C(=O)O [benzylpenicillin] (10 µM),114% (inactive)
22,COc1cccc2c1C(=O)c1c(O)c3c(c(O)c1C2=O)C[C@@](O)(C(=O)CO)C[C@@H]3O[C@H]1C[C@H](N)[C@H](O[C@@H]2CCCCO2)[C@H](C)O1 [pirarubicin] (10 µM),118% (inactive)
23,CC(CCc1ccc(O)cc1)NCCc1ccc(O)c(O)c1 (stereo not drawn) [dobutamine] (10 µM),113% (inactive)
24,CC(C)=CCC/C(C)=C/CC/C(C)=C/CCC(=O)OC/C=C(\C)CCC=C(C)C [geranyl-farnesylacetate] (10 µM),99% (inactive)
25,CC(COc1ccccc1)N(CCCl)Cc1ccccc1 (stereo not drawn) [phenoxybenzamine] (10 µM),106% (inactive)
26,CNc1ncnc2c1ncn2[C@@H]1O[C@H](CO)[C@@H](O)[C@H]1O [N6-methyladenosine] (10 µM),100% (inactive)
27,N#Cc1cc(NC(=O)C(=O)O)c(Cl)c(NC(=O)C(=O)O)c1 [lodoxamide] (10 µM),110% (inactive)
28,CN1CC(=O)NC1=N [creatinine] (10 µM),99.5% (inactive)
